Biological target: TNFAIP6
Experiment: pooled miR-30 sensor sort-seq; sequence = guide strand
Conditions: shRNA
Further: reference of the scale not given here.

Row | Sequence | sensor-assay potency score (higher = more potent)
1 | TATCTTCGTACTCATTTGGGAA | -0.842
2 | TACTTGAGTCTAATGTGCCAGT | -0.543
3 | TTGTATTTTTTCCTTGACTGGA | -0.793
4 | TGAAGCATCACTTAGAAACTTC | 0.148
5 | TAAAAATTTGCTTTGGATCTGT | 0.758
6 | TTCAAATTCACACACCGCCTTA | -0.588
7 | TTGAGTGTCTTCCCATAGCAAG | -1.58
8 | TAGTACTTGTATTTTTTCCTTG | -0.262
9 | TTCCAGTAGAAGTAGTACTTGT | -0.0924
10 | TTATCTTCGTACTCATTTGGGA | -0.091

Biological target: TNFRSF10A
Experiment: as above
Conditions: shRNA

Row | Sequence | sensor-assay potency score (higher = more potent)
11 | TTGAAGGTCTTGTGGACCCGGA | 0.23
12 | TTGCATACAAGGCATCCCCTGG | -0.804
13 | TCTTCTAAGTAGATGAACTTTC | -0.791
14 | TGTATTAACTCCTAACACCTAA | -0.808
15 | AAACTTGTCAAAGAACAGCATC | -1.04
16 | TTTCGTGAGGTCCAGCTGCCTC | -0.987
17 | TTGATCATGAAGTTTGATGGTT | 0.371
18 | TTCTTTGTGGACACACTCGATG | -0.86
19 | TCTAAGTAGATGAACTTTCCAG | -0.118
20 | TTAACTCCTAACACCTAAGAGG | -0.905
21 | TTGATGGTTGCAGCTGAGCTAG | -1.28

From the OligoGym collection
